For part of these data: Results with a measured potency or affinity are listed apart. Activity calls are given as the source filed them.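 Rule for the calls, unless noted: active = primary screen activator hit with a dose response curve and TRPC4 channel activation at any tested dose; inactive = no activation, no dose response, or not a primary hit.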
Tests used:
[1] = tested on: TRPC4 beta (transient receptor potential cation channel C4), mouse; assay: TRPC4 cation channel opening, retest – cell-based, Fluo4 calcium, HEK293 TRPC4beta/mu-opioid, duplicates, 10 µM, confirmation (AID 2426;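 active = fluorescence ratio normalized to control raised more than 50% in primary screen plus both repeat runs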); settings: Fluo4 calcium fluorescence, at 10 µM; stronger effect = higher value
[2] = tested on: transient receptor potential cation channel C4 beta (TRPC4), mouse; assay: TRPC4 cation channel opening, second retest – cell-based, second round, Fluo4, HEK293 TRPC4beta/mu-opioid, 1 µM, confirmation (AID 2461;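 active = primary screen active and over 50% activation in each of two duplicate runs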); settings: Fluo4 calcium fluorescence, at 1 µM; stronger effect = higher value
[3] = tested on: TRPC4 (transient receptor potential cation channel C4 beta), mouse; assay: potentiation of DAMGO EC20 TRPC4 response – cell-based, second round, Fluo-4, HEK293 TRPC4beta/mu-opioid, 1 µM, confirmation (AID 2554;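 active = primary screen hit whose fluorescence ratio, in both repeats, exceeds the weak agonist control mean by 3 SD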); settings: DAMGO EC20, Fluo-4 calcium flux, at 1 µM; stronger effect = higher value
[4] = tested on: TRPC4 beta (transient receptor potential cation channel C4), mouse; assay: potentiation of DAMGO EC20 TRPC4 response – cell-based, Fluo-4, HEK293 TRPC4beta/mu-opioid, confirmation (AID 2555;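 active = primary screen hit whose calcium fluorescence ratio, in both repeats, exceeds the weak agonist control mean by 3 SD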); settings: DAMGO EC20, Fluo-4 calcium flux, at 10 µM; stronger effect = higher value
[5] = biological target: Short transient receptor potential channel 4 (Mus musculus) (UniProt Q9QUQ5); assay: blockers of DAMGO-evoked TRPC4 calcium flux – cell-based, Fluo4, HEK293 TRPC4beta/mu-opioid, confirmation (AID 2636;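 active = calcium signal cut by more than 3 SD below the full-agonist control yet still positive, in both repeats and the earlier primary screen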); settings: at 10 µM; stronger effect = higher value
[6] = biological target: Short transient receptor potential channel 4 (Mus musculus) (UniProt Q9QUQ5); assay: blockers of DAMGO-evoked TRPC4 calcium flux – cell-based, second round, Fluo4, HEK293 TRPC4beta/mu-opioid, 1 µM, confirmation (AID 2637;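 active = calcium signal ratio cut to more than 3 SD under the fully stimulated control mean yet still positive, in both repeats and the primary screen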); settings: at 1 µM; stronger effect = higher value
[7] = biological target: Short transient receptor potential channel 4 (Mus musculus) (UniProt Q9QUQ5); assay: calcium entry via TRPC4 opening agents – cell-based, HEK293 TRPC4/mu-opioid, Fluo-4 calcium, dose response (AID 434937)
[8] = biological target: Short transient receptor potential channel 4 (Mus musculus) (UniProt Q9QUQ5); assay: potentiation of DAMGO-evoked TRPC4 calcium signal – cell-based, HEK293 TRPC4/mu-opioid, Fluo-4 calcium, EC20 DAMGO, dose response (AID 434941;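 active = earlier screen potentiator hit that boosts the TRPC4 ion channel at some dose, with a dose response; inactive = no potentiation, no dose response, or not a prior hit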;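 note: calcium entry triggered by an EC20 dose of DAMGO at the co-expressed mu-opioid receptor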)
[9] = biological target: Short transient receptor potential channel 4 (Mus musculus) (UniProt Q9QUQ5); assay: block of DAMGO-driven TRPC4 calcium entry – cell-based, HEK293 TRPC4/mu-opioid, Fluo-4 calcium, dose response (AID 434942;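 active = primary screen inhibitor hit that blocks the TRPC4 channel at some tested dose, yielding a dose curve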)
[10] = biological target: Short transient receptor potential channel 6 (Mus musculus) (UniProt Q61143); assay: TRPC6 blockade by TRPC4 inhibitor hits – cell-based, HEK293, membrane potential dye, duplicate, selectivity assay for TRPC4 inhibitor project, confirmation (AID 434948;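 active = active in primary screen and both duplicates, each dropping signal beyond three positive-control SD with fluorescence still positive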); settings: HEK293 TRPC6, membrane potential dye fluorescence, at 10 µM, stimulated with maximal-effect acetylcholine; stronger effect = higher value
[11] = biological target: Short transient receptor potential channel 6 (Mus musculus) (UniProt Q61143); assay: TRPC6 opening by TRPC4 activator hits – cell-based, HEK293, membrane potential dye, duplicate, selectivity assay for TRPC4 activator project, confirmation (AID 434950;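 active = membrane potential signal rise above negative control mean plus 3 SD in both duplicates, also active in the earlier TRPC4 screen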;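 for activation: 0% = buffer only wells and 100% = acetylcholine maximal-effect wells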); settings: HEK293 TRPC6, membrane potential fluorescence, at 10 µM; activation: stronger effect = higher value; outcome: activation
[12] = biological target: Short transient receptor potential channel 6 (Mus musculus) (UniProt Q61143); assay: positive modulators of mouse TRPC6 channel – HEK293 cells, membrane potential dye, duplicate, selectivity assay for TRPC4 potentiator project, confirmation (AID 434952;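 active = compound raising the membrane signal above positive-control mean plus 3 SD in both repeats, and a primary screen hit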); settings: HEK293 TRPC6, membrane potential dye fluorescence, at 10 µM, maximal acetylcholine added after compound; stronger effect = higher value
[13] = biological target: Short transient receptor potential channel 4 (Mus musculus) (UniProt Q9QUQ5); assay: calcium flux activators in TRPC4/5HT1a cells, counter-screen for TRPC4 activator project, cell-based, second counter screen, HEK293 TRPC4/5HT1a, Fluo-4 (AID 434977;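 active = calcium signal rise above buffer-control mean plus 5 SD in both duplicates, and also a hit in the primary screen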); settings: Fluo-4 calcium flux, at 10 µM; stronger effect = higher value
[14] = serotonin-gated TRPC4 signal block – cell-based, second counter screen, HEK293 TRPC4/5HT1a, Fluo-4, counter-screen for TRPC4 inhibitor project, confirmation (AID 434978;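 active = primary screen active whose calcium signal fell more than 3 SD beyond the full-serotonin control mean in both duplicate plates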;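 for outcome: serotonin given first at submaximal then at maximal dose after compound preincubation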); settings: Fluo-4 calcium flux, at 10 µM, serotonin added to trigger calcium flux; stronger effect = higher value
[15] = tested on: TRPC4 (mouse), co-expressed with 5HT1a in HEK293; assay: enhancement of serotonin-evoked TRPC4 response – cell-based, second counter screen, HEK293 TRPC4/5HT1a, Fluo-4, counter-screen for TRPC4 potentiator project, confirmation (AID 434979;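 active = signal rise over 3 SD above mean of control wells given weak agonist, in both repeats and first screen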); settings: Fluo-4 calcium flux, at 10 µM, serotonin added at its EC20 dose; stronger effect = higher value
[16] = nonspecific calcium rise without TRPC4 – cell-based, HEK293 mu-opioid receptor line, counter-screen for TRPC4 activator project, confirmation (AID 449723;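 active = hit in primary screen, with calcium signal over 5 SD above buffer well mean in both duplicates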;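 note: counter screen cells carry the mu-opioid receptor alone and lack TRPC4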); settings: HEK293 mu-opioid cells, Fluo-4 calcium fluorescence, at 10 µM; stronger effect = higher value
[17] = nonspecific potentiation of DAMGO calcium response – cell-based, HEK293 mu-opioid receptor line, counter-screen for TRPC4 allosteric potentiator project, confirmation (AID 449724;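 active = calcium signal rise more than 3 SD above the low-dose agonist control mean, in both duplicate plates and the primary screen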); settings: HEK293 mu-opioid receptor cells, Fluo-4 calcium flux, at 10 µM, compound added before EC20 DAMGO stimulus; stronger effect = higher value

Sequence of Short transient receptor potential channel 6 (Mus musculus) (Q61143 whole entry, looked up): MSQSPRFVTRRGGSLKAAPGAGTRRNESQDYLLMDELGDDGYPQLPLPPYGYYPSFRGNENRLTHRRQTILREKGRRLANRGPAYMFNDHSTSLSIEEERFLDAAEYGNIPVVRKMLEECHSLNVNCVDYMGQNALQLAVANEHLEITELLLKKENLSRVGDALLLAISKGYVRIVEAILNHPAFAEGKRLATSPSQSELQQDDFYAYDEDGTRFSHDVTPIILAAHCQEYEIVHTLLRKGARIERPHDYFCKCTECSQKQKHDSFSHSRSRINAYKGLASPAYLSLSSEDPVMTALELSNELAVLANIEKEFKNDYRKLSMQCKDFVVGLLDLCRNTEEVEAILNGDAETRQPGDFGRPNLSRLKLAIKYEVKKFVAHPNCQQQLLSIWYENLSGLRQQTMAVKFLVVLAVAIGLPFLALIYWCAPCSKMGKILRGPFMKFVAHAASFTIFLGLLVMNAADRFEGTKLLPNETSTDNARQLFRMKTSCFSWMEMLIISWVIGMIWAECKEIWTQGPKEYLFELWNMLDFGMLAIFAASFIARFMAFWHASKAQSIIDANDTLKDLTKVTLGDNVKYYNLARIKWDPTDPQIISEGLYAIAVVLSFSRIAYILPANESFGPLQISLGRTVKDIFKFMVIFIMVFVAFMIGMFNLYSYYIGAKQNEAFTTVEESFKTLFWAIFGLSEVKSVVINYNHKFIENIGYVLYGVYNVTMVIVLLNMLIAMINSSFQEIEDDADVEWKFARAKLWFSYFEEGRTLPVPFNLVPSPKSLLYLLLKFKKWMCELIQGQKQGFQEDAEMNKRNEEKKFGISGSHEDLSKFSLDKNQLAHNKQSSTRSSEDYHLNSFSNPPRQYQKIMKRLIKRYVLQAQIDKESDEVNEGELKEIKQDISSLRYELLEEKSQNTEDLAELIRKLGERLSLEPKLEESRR
Sequence of Short transient receptor potential channel 4 (Mus musculus) (Q9QUQ5 whole entry, looked up): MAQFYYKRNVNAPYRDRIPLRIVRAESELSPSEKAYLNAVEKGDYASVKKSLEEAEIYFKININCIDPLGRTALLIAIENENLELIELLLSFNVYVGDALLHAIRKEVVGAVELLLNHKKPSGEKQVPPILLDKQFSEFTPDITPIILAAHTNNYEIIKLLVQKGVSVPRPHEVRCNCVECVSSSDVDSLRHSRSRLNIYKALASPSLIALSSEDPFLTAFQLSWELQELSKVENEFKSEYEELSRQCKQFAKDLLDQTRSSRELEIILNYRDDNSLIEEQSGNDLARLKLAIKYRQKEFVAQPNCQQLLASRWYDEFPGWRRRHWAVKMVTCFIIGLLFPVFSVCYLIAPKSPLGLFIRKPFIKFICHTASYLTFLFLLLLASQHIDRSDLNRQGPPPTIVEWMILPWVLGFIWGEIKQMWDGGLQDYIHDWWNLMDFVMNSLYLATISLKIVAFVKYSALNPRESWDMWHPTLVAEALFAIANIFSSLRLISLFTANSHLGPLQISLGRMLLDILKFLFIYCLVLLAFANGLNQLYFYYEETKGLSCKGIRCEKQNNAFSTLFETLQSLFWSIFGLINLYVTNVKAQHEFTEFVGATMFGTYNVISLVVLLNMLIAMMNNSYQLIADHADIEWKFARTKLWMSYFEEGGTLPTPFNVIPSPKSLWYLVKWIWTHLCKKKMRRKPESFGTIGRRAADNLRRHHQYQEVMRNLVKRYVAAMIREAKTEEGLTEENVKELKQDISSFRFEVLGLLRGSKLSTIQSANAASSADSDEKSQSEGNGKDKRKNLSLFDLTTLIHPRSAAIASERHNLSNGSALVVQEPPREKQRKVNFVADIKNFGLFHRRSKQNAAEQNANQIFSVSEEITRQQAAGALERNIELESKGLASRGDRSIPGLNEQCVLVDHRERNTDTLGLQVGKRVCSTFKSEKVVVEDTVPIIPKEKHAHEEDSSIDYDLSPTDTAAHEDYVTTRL

C=CCOc1ccc(CN(C)Cc2nc3cc(C(F)(F)F)ccc3c(=O)[nH]2)cc1
active: potentiation [15] 10.9%
inactive: outcome [1] | outcome [2] | outcome [3] | outcome [4] | outcome [5] | outcome [6] | outcome [7] | outcome [8] | outcome [9] | outcome [10] | outcome [11] | outcome [12] | outcome [13] | outcome [14] | outcome [16] | outcome [17]

Nc1nn2c(C(F)(F)F)cc(=O)[nH]c2c1N=Nc1cccc(F)c1
inactive: outcome [1] | outcome [2] | outcome [3] | outcome [4] | outcome [5] | outcome [6] | outcome [7] | outcome [8] | outcome [9] | outcome [10] | outcome [11] | outcome [12] | outcome [13] | outcome [14] | outcome [15] | outcome [16] | outcome [17]

CC(C)CN(C(=O)COC(=O)CCC(=O)c1ccc(Cl)cc1)c1c(N)n(Cc2ccccc2)c(=O)[nH]c1=O
inactive: outcome [1] | outcome [2] | outcome [3] | outcome [4] | outcome [5] | outcome [6] | outcome [7] | outcome [8] | outcome [9] | outcome [10] | outcome [11] | outcome [12] | outcome [13] | outcome [14] | outcome [15] | outcome [16] | outcome [17]

COc1cc(CN2CCC(CO)(CCOc3ccccc3)CC2)cc(OC)c1
inactive: outcome [1] | outcome [2] | outcome [3] | outcome [4] | outcome [6] | outcome [7] | outcome [8] | outcome [9] | outcome [10] | outcome [11] | outcome [12] | outcome [13] | outcome [15] | outcome [16] | outcome [17]
active: inhibition [5] 87% | inhibition [14] 43.6%

c1ccc(Nc2ncnc3sc4c(c23)CCC4)cc1
inactive: outcome [1] | outcome [2] | outcome [3] | outcome [4] | outcome [5] | outcome [6] | outcome [7] | outcome [8] | outcome [9] | outcome [10] | outcome [12] | outcome [13] | outcome [14] | outcome [15] | outcome [16] | outcome [17]
active: activation [11] 30%

C/C(CC(=O)NCc1ccc(Cl)cc1)=N\NC(=O)COc1ccc(C)cc1Br
inactive: outcome [1] | outcome [2] | outcome [3] | outcome [4] | outcome [5] | outcome [6] | outcome [7] | outcome [8] | outcome [9] | outcome [10] | outcome [11] | outcome [12] | outcome [13] | outcome [14] | outcome [15] | outcome [16] | outcome [17]

CN1CCN(CC#CCn2c3ccccc3c3ccccc32)CC1
active: potentiation [3] 10% | potentiation [4] 12% | potentiation [15] 38.7%
inactive: outcome [1] | outcome [2] | outcome [5] | outcome [6] | outcome [7] | outcome [8] | outcome [9] | outcome [10] | outcome [11] | outcome [12] | outcome [13] | outcome [14] | outcome [16] | outcome [17]

CN(CC(=O)Nc1ccc(F)cc1)C(=O)COC(=O)C1CCN(c2ccc(C(F)(F)F)cn2)CC1
active: inhibition [5] 70% | inhibition [14] 36.3%
inactive: outcome [1] | outcome [2] | outcome [3] | outcome [4] | outcome [6] | outcome [7] | outcome [8] | outcome [9] | outcome [10] | outcome [11] | outcome [12] | outcome [13] | outcome [15] | outcome [16] | outcome [17]

CCOc1ccccc1C(=O)NCCc1cnc[nH]1
active: potentiation [4] 10% | potentiation [15] 16.9%
inactive: outcome [1] | outcome [2] | outcome [3] | outcome [5] | outcome [6] | outcome [7] | outcome [8] | outcome [9] | outcome [10] | outcome [11] | outcome [12] | outcome [13] | outcome [14] | outcome [16] | outcome [17]

N=c1c(C(=O)NCC2CCCO2)cc2c(=O)n3ccccc3nc2n1Cc1ccccc1Cl (stereo not given)
active: potentiation [3] 96% | potentiation [4] 102% | potentiation [15] 101%
inactive: outcome [1] | outcome [2] | outcome [5] | outcome [6] | outcome [7] | outcome [8] | outcome [9] | outcome [10] | outcome [11] | outcome [12] | outcome [13] | outcome [14] | outcome [16] | outcome [17]

CNc1oc(-c2ccccc2Cl)nc1P(=O)(c1ccccc1)c1ccccc1
inactive: outcome [1] | outcome [2] | outcome [3] | outcome [4] | outcome [5] | outcome [6] | outcome [7] | outcome [8] | outcome [9] | outcome [10] | outcome [11] | outcome [12] | outcome [13] | outcome [14] | outcome [15] | outcome [16] | outcome [17]

O=C(NC1CC1)c1ccc2c(c1)N(Cc1ccc(Cl)cc1)CCS2
inactive: outcome [1] | outcome [2] | outcome [3] | outcome [4] | outcome [5] | outcome [6] | outcome [7] | outcome [8] | outcome [9] | outcome [10] | outcome [11] | outcome [12] | outcome [13] | outcome [14] | outcome [15] | outcome [16] | outcome [17]

Cc1ccc(S(=O)(=O)NC(=O)N2CCN(Cc3c(F)cccc3Cl)CC2)cc1
active: potentiation [15] 15.3%
inactive: outcome [1] | outcome [2] | outcome [3] | outcome [4] | outcome [5] | outcome [6] | outcome [7] | outcome [8] | outcome [9] | outcome [10] | outcome [11] | outcome [12] | outcome [13] | outcome [14] | outcome [16] | outcome [17]

COc1ccc(/C=C(\C#N)C(=O)N2CCOCC2)cc1Br
inactive: outcome [1] | outcome [2] | outcome [3] | outcome [5] | outcome [6] | outcome [7] | outcome [8] | outcome [9] | outcome [10] | outcome [11] | outcome [12] | outcome [13] | outcome [14] | outcome [16] | outcome [17]
active: potentiation [4] 17% | potentiation [15] 20.4%

O=C1CC2(CCN(S(=O)(=O)c3ccccc3)CC2)Oc2ccccc21
active: potentiation [4] 52% | potentiation [15] 28.7%
inactive: outcome [1] | outcome [2] | outcome [3] | outcome [5] | outcome [6] | outcome [7] | outcome [8] | outcome [9] | outcome [10] | outcome [11] | outcome [12] | outcome [13] | outcome [14] | outcome [16] | outcome [17]

Source: PubChem BioAssay
